This is a sample that favours compounds with a hit; in the whole collection about 10% have one here.
BAZ2B inh: inhibitors of human BAZ2B bromodomain. Q9UIF8. Potency, µM (highest dose often 114 µM), hits mostly inhibitors. 4.4% of 360,000 active. AID 504333. AlphaScreen BAZ2B-H3K14Ac peptide displacement; also: nearly all actives have a fitted effect of over 60% in size
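Multi-concentration screen (max 110 uM) measuring displacement of acetylated histone H3 peptide from BAZ2B by AlphaScreen, using 50 nM protein, 50 nM peptide and 10 ug/mL streptavidin donor plus Ni-chelate acceptor beads.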
CtBP-E1A blk: blocks the CtBP interaction with E1A. AlphaScreen GST-E1A/His-CtBP binding, 1536-well; hits give low values. activity change, % (concentration not given with the values). 0.49% of 340,000 active. AID 651724; in the data active = activity change below about -65%; inconclusive = mostly about -30% to -63%
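Protein mix (5X: 125 nM each GST-E1A, His-CtBP) was incubated with pinned compound 2 h at 37 deg C in dark, in 50 mM Tris pH 8.0 buffer with 300 mM NaCl. Glutathione donor and nickel acceptor beads followed; AlphaScreen signal read after 1 h.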
Six1-Eya2 inh: Six1/Eya2 interaction inhibition | AlphaScreen GST-Six1/His-Eya2 binding, biochemical; hits give low values | activity change, % (test concentration not listed) | 0.56% of 360,000 active; in the data active = activity change below about -65%; inconclusive = mostly about -30% to -63%
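GST-Six1 + His-Eya2 (5X stock: 250/500 nM); Tris pH 8.0, 300 mM NaCl, 0.05% BSA, 0.02% Tween 20; GSH donor/Ni acceptor beads; 1 h 37 °C dark; AlphaScreen readout.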
HP1b chromo inh: HP1-beta chromodomain-methylated histone interaction inhibition; P83916; AlphaScreen HP1-beta / biotin-H3K9me3 peptide binding; Potency, µM (series often up to 114 µM), hits mostly inhibitors; 0.56% of 390,000 active; AID 540317; also: nearly all actives have a fitted effect of over 70% in size
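Compound inhibition of the preformed complex between 50 nM HP1-beta and 50 nM biotinylated H3K9me3 peptide was read by AlphaScreen. Buffer was PBS pH 7.4 with 0.01% Tween-20. Incubations ran 30 min at room temperature, with 10 ug/mL donor/acceptor beads.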
G9a inh-1: inhibitors of human histone lysine methyltransferase G9a. AID 504332. Potency, µM (series often up to 102 µM), hits mostly inhibitors. 8.8% of 350,000 active. G9a H3K9 monomethylation, AlphaScreen, 2 h; also: nearly all actives have a fitted effect of over 75% in size
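Chemiluminescent proximity detection of H3K9 monomethylation, read after 10 min bead incubation in the dark. Reaction: 20 nM G9a, 500 nM biotin-H3K9 peptide, 20 uM SAM cofactor, 2 h, room temperature, following 15 min enzyme-compound preincubation.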
JMJD2A Tudor: blocks the human JMJD2A Tudor domain; O75164; AlphaScreen JMJD2A-Tudor / H3K4me3 peptide binding; Potency, µM (doses to about 114 µM), hits mostly inhibitors; 4.4% of 390,000 active; AID 504339; also: nearly all actives have a fitted effect of over 50% in size
Target sequence (O75164 whole entry, looked up, the tested form may be a part): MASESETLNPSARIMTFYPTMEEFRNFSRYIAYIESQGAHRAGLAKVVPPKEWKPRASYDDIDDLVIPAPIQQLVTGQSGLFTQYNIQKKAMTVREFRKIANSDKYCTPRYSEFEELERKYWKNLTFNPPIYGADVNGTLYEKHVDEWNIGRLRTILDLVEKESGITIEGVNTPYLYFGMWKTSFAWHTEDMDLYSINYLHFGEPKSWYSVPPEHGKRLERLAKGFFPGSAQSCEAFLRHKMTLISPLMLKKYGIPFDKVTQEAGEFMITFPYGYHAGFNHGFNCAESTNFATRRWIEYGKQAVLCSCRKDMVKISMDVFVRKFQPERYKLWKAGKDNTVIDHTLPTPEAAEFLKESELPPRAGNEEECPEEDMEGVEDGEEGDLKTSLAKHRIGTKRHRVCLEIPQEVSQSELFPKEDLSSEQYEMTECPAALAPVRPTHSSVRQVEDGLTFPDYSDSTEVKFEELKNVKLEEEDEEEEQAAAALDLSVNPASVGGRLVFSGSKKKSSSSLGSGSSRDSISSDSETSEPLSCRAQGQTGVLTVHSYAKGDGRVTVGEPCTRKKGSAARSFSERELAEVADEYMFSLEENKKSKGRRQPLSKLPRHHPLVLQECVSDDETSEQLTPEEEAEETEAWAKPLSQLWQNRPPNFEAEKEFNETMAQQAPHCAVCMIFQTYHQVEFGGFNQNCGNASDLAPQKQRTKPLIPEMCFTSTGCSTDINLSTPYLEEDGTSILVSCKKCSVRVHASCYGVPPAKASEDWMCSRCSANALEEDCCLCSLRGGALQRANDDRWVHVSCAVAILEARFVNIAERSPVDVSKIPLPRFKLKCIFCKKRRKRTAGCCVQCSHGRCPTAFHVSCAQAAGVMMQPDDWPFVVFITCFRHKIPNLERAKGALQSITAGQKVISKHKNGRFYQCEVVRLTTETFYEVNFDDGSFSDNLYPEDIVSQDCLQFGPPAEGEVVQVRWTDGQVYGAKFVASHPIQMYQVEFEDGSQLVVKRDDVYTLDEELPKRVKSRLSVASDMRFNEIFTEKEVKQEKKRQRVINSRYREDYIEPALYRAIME
G9a inh-2: inhibits human G9a histone lysine methyltransferase, hit confirmation; AID 588344; Potency, µM, usual class: inhibitors; G9a H3K9 monomethylation, AlphaScreen, 2 h; 89% of 370 active; shares compounds with JMJD2A Tudor; also: nearly all actives have a fitted effect of over 65% in size
Of the large screens only hits and unclear results are named; the others gave an inactive call (follow-up assays come after a bar, where shown). Unless noted, calls follow the shape of the dose curve; as a rule, active = well fitted curve in the direction sought with a large enough effect; inconclusive = small, poorly fitted or top-dose-only effect, or another doubt; inactive = no such curve, though single readings can be large; an effect the other way counts as inactive or inconclusive.

Cc1ccc(S(=O)(=O)NCc2cn3c(C)csc3n2)cc1	G9a inh-1 inconclusive
Cc1nc(NC(=O)CSc2ccccc2N)sc1C	G9a inh-1 inconclusive | G9a inh-2 17.8
Cc1onc(-c2ccccc2)c1-c1nnc(CN2CCN(S(=O)(=O)c3ccccc3F)CC2)o1	none
Cc1cccc(NC(c2ccc(C)s2)c2ccc3ccc(C)nc3c2O)n1 (stereo not given)	G9a inh-1 1.78µM | G9a inh-2 0.399
O=C(Nc1ccc(N2CCCC2)cc1)c1ccccc1F	BAZ2B inh inconclusive, CtBP-E1A blk inconclusive, G9a inh-1 1.78µM, JMJD2A Tudor inconclusive | G9a inh-2 2.83
Cc1ccnc(NC(=S)N2CCN(c3cccc(C(F)(F)F)c3)CC2)c1	BAZ2B inh 20µM, G9a inh-1 1µM, JMJD2A Tudor 1µM | G9a inh-2 0.282
CCOc1ncccc1C(=O)OCC(=O)c1ccc[nH]1	none
O=C(NCc1ccccc1CN1CCCCC1)c1ccc(Cl)cc1N1CCCC1=O	G9a inh-1 1µM, JMJD2A Tudor inconclusive | G9a inh-2 7.94
Clc1cc2cccnc2c2ccccc12	none
COc1cccc(CNc2ccc(N3CCCCC3)cc2)c1OC	BAZ2B inh 14.1µM, CtBP-E1A blk inconclusive, Six1-Eya2 inh -66.5, HP1b chromo inh 39.8µM, G9a inh-1 inconclusive, JMJD2A Tudor 35.5µM | G9a inh-2 0.893
c1ccc(-n2nnnc2SCc2cn3ccccc3n2)cc1	BAZ2B inh inconclusive, G9a inh-1 inconclusive | G9a inh-2 28.3
O=C(Cc1ccc([N+](=O)[O-])cc1)c1ccc(O)cc1O	none
CCn1c(CSc2nc3ccccc3s2)nnc1SCC(=O)c1ccc(O)c(O)c1	BAZ2B inh 35.5µM, G9a inh-1 0.794µM, JMJD2A Tudor 44.7µM | G9a inh-2 1.42
CCOC(=O)c1nn(-c2ccc(OC)cc2)c(=O)c2c(N)scc12	BAZ2B inh 50.1µM, G9a inh-1 1.12µM, JMJD2A Tudor inconclusive | G9a inh-2 3.98
Cc1cccc(N=C(NO)c2nonc2N)c1	none
CC(C)Cn1c(=O)c2ccccc2n2c(CCC(=O)NCc3ccc(Cl)cc3)nnc12	none (no result: CtBP-E1A blk, Six1-Eya2 inh)
COc1cc(/C=C(/C#N)c2nc3ccccc3[nH]2)ccc1OCC(=O)Nc1ccccc1C	none
Cc1cccc(Nc2nnc(SC/C(O)=C(\C#N)c3nc4ccccc4[nH]3)s2)c1C	G9a inh-1 inconclusive
COc1ccccc1N1CCN(Cc2cc3c(cc2Br)OCCO3)CC1	BAZ2B inh inconclusive, Six1-Eya2 inh inconclusive, G9a inh-1 inconclusive, JMJD2A Tudor inconclusive
COc1ccc(-c2ccc3c(c2)S(=O)(=O)c2cccc(C(=O)N4CCN(c5ccccn5)CC4)c2C3=O)cc1OC	none (no result: BAZ2B inh, HP1b chromo inh, G9a inh-1, JMJD2A Tudor)
O=C(Nc1ccccc1)C(Cl)C(=O)c1ccccc1 (stereo not given)	none (no result: CtBP-E1A blk)
Cc1oc2ncnc(N3CCCCC3)c2c1C(=O)NCC1CCN(Cc2ccccc2F)CC1	none (no result: CtBP-E1A blk, Six1-Eya2 inh)
COc1ccc(Cc2nnc(SCC(=O)NC3CCCCC3)n2C)cc1	G9a inh-1 inconclusive | G9a inh-2 10
O=C(Nc1ccc(N2CCCC2)cc1)c1cccc(F)c1	BAZ2B inh inconclusive, HP1b chromo inh inconclusive, G9a inh-1 inconclusive, JMJD2A Tudor 50.1µM | G9a inh-2 1.59
CC(OC(=O)c1cccc(S(=O)(=O)N2CCOCC2)c1)C(=O)NC1CCCCC1C (stereo not given)	G9a inh-1 inconclusive | G9a inh-2 35.5
COc1ccccc1CNc1ccc(N2CCCCC2)cc1	BAZ2B inh 12.6µM, CtBP-E1A blk inconclusive, Six1-Eya2 inh inconclusive, HP1b chromo inh 31.6µM, G9a inh-1 inconclusive, JMJD2A Tudor 31.6µM | G9a inh-2 1.12
CCn1c(SCc2nc3ccccc3s2)nnc1-c1cccs1	none
O=C(Nc1ccc(N2CCCC2)cc1)c1cccc(-c2cc3ccccc3oc2=O)c1	BAZ2B inh inconclusive, Six1-Eya2 inh inconclusive, HP1b chromo inh 8.91µM, G9a inh-1 1.58µM, JMJD2A Tudor 28.2µM | G9a inh-2 1.12
O=C(Nc1ccc(N2CCN(c3ccc(O)cc3)CC2)cc1)Oc1ccccc1	G9a inh-1 0.891µM | G9a inh-2 0.2

Assay outcomes deposited in PubChem BioAssay by National Center for Advancing Translational Sciences (NCATS).
